Measured values: PubChem BioAssay (EPA / NIEHS)
Records with an inconclusive call do not appear. Some compounds were tested as several samples or in several runs, with calls that do not always agree. Calls of active or inactive are those of the source. How the source made its calls, unless noted: active means hit-call score of the fitted dose curve at least 0.9, where 1 is the maximum; inconclusive means response in the unintended direction; inactive means score below 0.9.

Columns and labels:
[1] = read-out: sulfotransferase (SULT2A), SULT2A1 (gene 6822); experiment: CLD_SULT2A_48hr: CellzDirect (CLD) Gene Expression Assay for sulfotransferase (SULT2A) at 48 hours (AID 2283710);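 further: hits raise SULT2A1 transcript above the 0.2% DMSO vehicle baseline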
Outline: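 Primary human hepatocytes (two donor preparations) dosed daily for two days with chemicals at multiple concentrations, vehicle 0.2% DMSO; SULT2A1 mRNA induction at 48 h by quantitative nuclease protection assay, chemiluminescent read-out, fitted for gain of signal versus DMSO.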

[2] = read-out: HMG-CoA synthase (HMGCS2), HMGCS2 (gene 3158); experiment: CLD_HMGCS2_48hr: CellzDirect (CLD) Gene Expression Assay for HMG-CoA synthase (HMGCS2) at 48 hours (AID 2283711)
Outline: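 Primary human hepatocytes from two donors dosed daily for two days, 0.2% DMSO vehicle. HMGCS2 mRNA measured 48 h after dosing by quantitative nuclease protection assay with chemiluminescent read-out; induction fitted relative to DMSO, cytotoxicity flagged by microscopy.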

[3] = STM_H9_OrnithineISnorm_perc: Stemina devTOX quickPredict H9 human embryonic stem cell (hESC)-based Assay for Ornithine (ORN) Metabolite Biomarker, Normalized (AID 2283712; active means hit-call score of the fitted dose curve at least 0.9, where 1 is the maximum; inactive means score below 0.9;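 further: ornithine released into spent medium during last day measured by mass spectrometry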)
Outline: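 H9 human embryonic stem cells kept pluripotent receive test chemical over 72 h, refreshed daily by media exchange. Media from the closing 24 h is deproteinized and analysed by UPLC-HRMS on an amide column; ornithine signal is scaled to labelled standard and vehicle.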

[4] = STM_H9_CystineISnorm_perc: Stemina devTOX quickPredict H9 human embryonic stem cell (hESC)-based Assay for Cystine (CYSS) Metabolite Biomarker, Normalized (AID 2283713; active means hit-call score of the fitted dose curve at least 0.9, where 1 is the maximum; inactive means score below 0.9)
Outline: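 H9 hESC, pluripotent; compound 72h, re-dosed q24h with medium change. Last-24h medium → 40% acetonitrile deproteinization → UPLC-HRMS. CYSS area / C13-CYSS standard, then % of 0.1% DMSO median.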

[5] = STM_H9_OrnCyssISnorm_ratio: Stemina devTOX quickPredict H9 human embryonic stem cell (hESC)-based Assay for Ornithine (ORN):Cystine (CYSS) Ratio (AID 2283714)
Outline: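 Steps: H9 hESCs in pluripotent state dosed 72h, medium plus compound renewed every 24h; conditioned medium from the final 24h deproteinized in 40% acetonitrile; ORN and CYSS quantified by UPLC-HRMS with C13 spike-ins; ratio relative to vehicle.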

[6] = CEETOX_H295R_MTT_cell_viability: Viability Assessment in the CeeTox HT-H295R MTT Assay (AID 2283718; active means hit-call score of the fitted dose curve at least 0.9, where 1 is the maximum; inactive means score below 0.9;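 on AC50: curve fitted both ways so AC50 may mark viability loss or gain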)
Outline: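 MTT reduction (0.5 mg/ml, 4 h at 37 C; absorbance at 570 and 650 nm) gave viability as background-corrected percent change versus controls. H295R cells had 48 h forskolin (10 uM) prestimulation, then 48 h chemical exposure at 0.1% DMSO.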

[7] = ArunA_CellTiter_hNC: Viability Assessment in the ArunA Biomedical's Oris Neural Crest (hNC) Cell Migration Assay (AID 2283752)
Outline: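 Cell titer was measured with the CellTiter Aqueous One reagent after 72 h of chemical dosing. Cells were H9-derived embryonic neural crest stem cells seeded on Matrigel, 60,000 per well, and given 16 h at 37C beforehand.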

[8] = ArunA_CellTiter_hNP: Viability Assessment in the ArunA Biomedical's Oris Neural Crest (hNC) Cell Migration Assay (AID 2283753)
Outline: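 H9-derived hNP1 neuroprogenitors, 60,000/well on Matrigel, cultured 16 h, then 72 h chemical exposure in test medium. Cell titer via CellTiter Aqueous One; positive-direction fit vs DMSO.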

[9] = ArunA_Migration_hNP: ArunA Biomedical's Oris Neuroprogenitor (hNP) Cell Migration Assay (AID 2283754)
Outline: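 Human H9-derived hNP1 neuroprogenitors on Matrigel with LIF/bFGF, plated around seeding stoppers for 16 h at 37C; stoppers removed at start of 72 h chemical exposure. Calcein-AM staining, fluorescence 494/517 nm in detection zone; loss-of-signal vs DMSO; cytochalasin D control.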

[10] = ArunA_Migration_hNC: ArunA Biomedical's Oris Neural Crest (hNC) Cell Migration Assay (AID 2283755)
Outline: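 Human H9-derived neural crest stem cells, 60,000/well on Matrigel, 16 h at 37C, then 72 h chemical exposure after seeding-stopper removal. Migration into detection zone read as calcein-AM fluorescence (ex494/em517), relative to DMSO.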

[11] = ArunA_NOG_NucleusCount: ArunA Biomedical's Neurite Outgrowth (NOG) Assay for Nucleus Count (AID 2283756)
Outline: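 Human H9-derived differentiated neurons were exposed for 48 h right after seeding. Hoechst-stained nuclei gated by size and intensity were counted by automated high-content imaging as viable neurons. Loss of signal vs DMSO.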

[12] = ArunA_NOG_NeuritesPerNeuron: ArunA Biomedical's Neurite Outgrowth (NOG) Assay for Neurites Per Neuron (AID 2283758)
Outline: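 Differentiated human H9-derived neurons exposed to chemicals for 48 h from seeding, then stained with Hoechst and βIII-tubulin/DyLight 488. Automated imaging counted neurites (processes >10 um) per valid neuron; loss of signal versus DMSO scored.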

[13] = ArunA_NOG_BranchPointsPerNeurite: ArunA Biomedical's Neurite Outgrowth (NOG) Assay for Branch Points Per Neurite (AID 2283759)
Outline: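 Automated image analysis traced neurites (processes >10 um) from valid cell bodies after Hoechst and βIII-tubulin staining. hNN cells from H9 embryonic stem cells, 48 h exposure. Fitted bidirectionally against DMSO.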

[14] = molecular target: Luciferin 4-monooxygenase (Photinus pyralis) (UniProt P08659); experiment: CCTE_Simmons_QuantiLum_inhib_2: CCTE's Firefly Luciferase Inhibition Assay, Simmons Lab (AID 2283767)
Outline: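 Luminescence loss relative to DMSO vehicle defines inhibition; detection reagent containing 150 uM D-luciferin and 147 uM dATP (final, pH 7.8) is injected immediately before each read. Enzyme is preincubated with an 8-point titration (5 nM–87.5 uM final) for 30 min at 37C.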

[15] = system: zebrafish Androgen Receptor (AR), gene 100005148; experiment: ATG_zfAR_XSP1: Attagene TRANS-FACTORIAL Multi-Species (XSP1) HepG2 Assay for zebrafish Androgen Receptor (AR) (AID 2283771)
Outline: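 HepG2 cells were transiently transfected with a zebrafish AR-GAL4 reporter system and partially stimulated with 3 nM 6-alpha-fluorotestosterone. Reporter mRNA was measured after 24 h dosing by RT-PCR with capillary electrophoresis, and gain-of-signal was fitted relative to DMSO.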

[16] = molecular target: zebrafish Estrogen Receptor (ESR1), esr1 (gene 259252) (UniProt P57717); experiment: ATG_zfER1_XSP1: Attagene TRANS-FACTORIAL Multi-Species (XSP1) HepG2 Assay for zebrafish Estrogen Receptor (ESR1) (AID 2283772)
Outline: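 Readout: fluorescent reporter mRNA, RT-PCR plus FAM labelling, HpaI digest, capillary electrophoresis; gain-of-signal fit vs DMSO. HepG2, transient multi-reporter TRANS (NR-GAL4 chimera), 24 h chemical exposure, 3 nM 6-alpha-fluorotestosterone co-added.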

[17] = system: zebrafish Estrogen Receptor (ESR2B), gene 317733; experiment: ATG_zfER2b_XSP1: Attagene TRANS-FACTORIAL Multi-Species (XSP1) HepG2 Assay for zebrafish Estrogen Receptor (ESR2B) (AID 2283773)
Outline: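 Gain-of-signal endpoint relative to DMSO: reporter transcript levels quantified by RT-PCR and capillary electrophoresis after 24 h compound exposure of HepG2 cells expressing a zebrafish ER2b-Gal4 chimera.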

Sequence of Luciferin 4-monooxygenase (Photinus pyralis) (P08659 whole entry, looked up): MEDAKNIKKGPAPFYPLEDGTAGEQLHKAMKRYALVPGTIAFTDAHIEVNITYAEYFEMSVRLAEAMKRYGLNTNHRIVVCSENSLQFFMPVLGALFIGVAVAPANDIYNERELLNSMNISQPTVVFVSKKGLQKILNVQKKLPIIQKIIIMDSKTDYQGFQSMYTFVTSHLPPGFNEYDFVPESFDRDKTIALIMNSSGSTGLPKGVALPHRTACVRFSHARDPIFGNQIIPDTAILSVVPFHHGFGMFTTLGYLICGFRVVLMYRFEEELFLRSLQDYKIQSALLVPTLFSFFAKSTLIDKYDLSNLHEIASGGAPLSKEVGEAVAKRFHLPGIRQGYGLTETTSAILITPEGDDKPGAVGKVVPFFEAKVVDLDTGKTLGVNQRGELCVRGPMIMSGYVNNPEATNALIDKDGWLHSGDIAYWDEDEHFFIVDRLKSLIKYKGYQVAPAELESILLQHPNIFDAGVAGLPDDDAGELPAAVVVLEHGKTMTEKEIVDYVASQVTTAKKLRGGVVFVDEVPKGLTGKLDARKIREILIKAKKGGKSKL
Sequence of zebrafish Estrogen Receptor (ESR1), esr1 (gene 259252) (P57717 whole entry, looked up, the tested form may be a part): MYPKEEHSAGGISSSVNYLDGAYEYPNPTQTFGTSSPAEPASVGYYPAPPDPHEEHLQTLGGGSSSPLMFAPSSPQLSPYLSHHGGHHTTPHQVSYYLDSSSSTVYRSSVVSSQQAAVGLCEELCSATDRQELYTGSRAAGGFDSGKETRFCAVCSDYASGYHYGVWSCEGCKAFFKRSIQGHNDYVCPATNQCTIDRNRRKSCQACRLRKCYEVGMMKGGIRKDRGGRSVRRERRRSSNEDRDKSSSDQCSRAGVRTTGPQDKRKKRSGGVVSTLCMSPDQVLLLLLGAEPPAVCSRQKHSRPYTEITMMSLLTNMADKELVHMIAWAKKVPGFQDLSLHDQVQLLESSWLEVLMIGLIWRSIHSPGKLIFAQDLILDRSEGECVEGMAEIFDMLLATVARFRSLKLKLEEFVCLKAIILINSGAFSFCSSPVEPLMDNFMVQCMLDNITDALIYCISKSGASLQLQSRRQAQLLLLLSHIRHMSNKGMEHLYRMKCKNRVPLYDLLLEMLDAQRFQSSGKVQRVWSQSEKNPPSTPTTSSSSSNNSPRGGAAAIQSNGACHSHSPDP

Oc1cc(Cl)ccc1Oc1ccc(Cl)cc1Cl
outcome [1]: inactive | AC50 [2]: 0.0058 µM (active) | AC50 [3]: 86.3 µM (active) | AC50 [4]: 81.2 µM (active) | AC50 [5]: 75.8 µM (active) | AC50 [6]: 0.0234 µM (active) | outcome [6]: inactive | outcome [7]: inactive | outcome [8]: inactive | outcome [9]: inactive | outcome [10]: inactive | outcome [11]: inactive | outcome [12]: inactive | outcome [13]: inactive | outcome [14]: inactive | outcome [15]: inactive | outcome [16]: inactive

COc1cc(OC)nc(NC(=O)NS(=O)(=O)c2cc(NC=O)ccc2C(=O)N(C)C)n1
outcome [1]: inactive

CCC(C)(C)C(=O)OC1=C(c2ccc(Cl)cc2Cl)C(=O)OC12CCCCC2
outcome [1]: inactive | outcome [6]: inactive

CCOC1Oc2ccc(OS(C)(=O)=O)cc2C1(C)C (stereo unspecified)
outcome [1]: inactive | AC50 [3]: 86.3 µM (active) | AC50 [4]: 83 µM (active) | AC50 [5]: 84.3 µM (active)

CCC(C)Nc1c([N+](=O)[O-])cc(C(C)(C)C)cc1[N+](=O)[O-] (stereo unspecified)
AC50 [1]: 1.14 µM (active) | outcome [3]: inactive | outcome [4]: inactive | AC50 [6]: 46.9 µM (active) | outcome [8]: inactive | outcome [10]: inactive | outcome [11]: inactive | outcome [13]: inactive

Clc1ccccc1-c1nnc(-c2ccccc2Cl)nn1
outcome [1]: inactive | outcome [2]: inactive | outcome [6]: inactive

CCC(C)(NC(=O)c1cc(Cl)c(C)c(Cl)c1)C(=O)CCl (stereo unspecified)
outcome [1]: inactive | AC50 [3]: 19.6 µM (active) | AC50 [4]: 23.9 µM (active) | AC50 [5]: 22.9 µM (active)

CC[C@H](C)[C@H]1O[C@]2(C=C[C@@H]1C)C[C@@H]1C[C@@H](C/C=C(\C)[C@@H](O[C@H]3C[C@H](OC)[C@@H](O[C@H]4C[C@H](OC)[C@@H](O)[C@H](C)O4)[C@H](C)O3)[C@@H](C)/C=C/C=C3\CO[C@@H]4[C@H](O)C(C)=C[C@@H](C(=O)O1)[C@]34O)O2 (tested in a mixture with another compound)
outcome [6]: inactive

COP(=S)(OC)Oc1ccc(SC)c(C)c1
outcome [6]: inactive | outcome [14]: inactive | outcome [16]: inactive | AC50 [17]: 66.9 µM (active)

CCCN(CCOc1c(Cl)cc(Cl)cc1Cl)C(=O)n1ccnc1
AC50 [6]: 50 µM (active) | outcome [6]: inactive | outcome [14]: inactive | outcome [16]: inactive | outcome [17]: inactive

O=C(O)COc1ccc(Cl)cc1Cl
outcome [2]: inactive | outcome [6]: inactive
